Only a sample is shown.
aSyn 5UTR act: Activators via SNCA 5'UTR binding, MLPCN. alpha-synuclein 5'UTR reporter, activators screen. activity score, % (tested at 7.5 µM), hits read low. 300,000 compounds, 7.1% hits; in the data active means activity score below about -60%
Numbers stand for hits; n = inactive.

SMILES	aSyn 5UTR act
N#C/C(=C\c1cc([N+](=O)[O-])c(N2CCOCC2)cc1N1CCOCC1)c1nc2ccccc2[nH]1	-92
O=Cc1cc2cc3c(cc2nc1Cl)OCCO3	-62
Cc1ccc(-c2cn(-c3ccccc3)c(SCC(N)=O)n2)cc1C	-67
COc1ccc(-c2nc3cc([N+](=O)[O-])ccc3o2)cc1	-231
CCOc1ccc(Nc2n[nH]c(=S)s2)cc1	-112
N#CCCN1CCCc2cc(N=Nc3ccc(C(F)(F)F)cc3)ccc21	-191
O=C(NCCSCc1ccco1)Nc1cccc(Cl)c1	-126
Cc1ccc(C(=O)Cn2cnc3ccccc3c2=O)cc1C	-154.6
O=C(Nc1ccc2c(c1)nc1n2CCN(Cc2ccccc2)C1)c1cccs1	-91
CC(Sc1ccccn1)C(=O)Nc1ccccc1 (stereo not given)	-208
CCN(CC)c1ccc(/C=N/NC(=O)c2cccc(S(=O)(=O)Nc3ccccc3OC)c2)c(O)c1	n
O=C1C(c2ccccc2)=[N+]([O-])c2ccccc21	-94
COc1ccc(COc2cc(-c3cccc(OC)c3)nc3ccc(NC(=O)C(C)C)cc23)cc1	-134.5
O=C(Nc1ccccc1)[C@@H]1[C@@H]2C(=O)N(c3ccc(F)cc3)C(=O)[C@@H]2[C@H]2C=CC=NN21	-67.9
Cc1noc(C(=O)Nc2ccc(F)c(Cl)c2)c1Cl	-70.4
COc1ccc(/C=C(\C#N)c2nc3ccc(C)cc3[nH]2)cc1Oc1ccc(C(F)(F)F)cc1[N+](=O)[O-]	-85
Cc1ccc(-c2csc(NC(=O)C3=COCCO3)n2)cc1	-168.9
O=C(Nc1ccccc1)C1Cc2ccccc2CN1C(=O)c1ccco1 (stereo not given)	-114.0
COc1cc(OC)cc(C(=O)Nc2ccc(NC(=O)c3ccco3)c(C)c2)c1	-123
Cc1cc(C(=O)Nc2ccc(OCc3ccccc3)cc2)c(C)o1	-134
O=C(Nc1ccc(SC(F)F)cc1)c1ccc(F)cc1	-163
C/C(=C\c1ccccc1)C(=O)NCCc1ccccc1	-62
O=C(CN1C(=O)C2C3C=CC(C4CC34)C2C1=O)Nc1cnc2ccccc2c1 (stereo not given)	-83.2
CN1CCN(c2ccc(NC(=O)COc3ccccc3Cl)cc2)CC1	-65.5
O=C(Cc1ccc2c(c1)CCCC2)Nc1ccc2ccccc2c1	-161
SMILES	aSyn 5UTR act
O=C(Nc1ccc(CN2CCOCC2)cc1)c1ccc(Br)cc1	-173
O=C(NC1CCCCC1)c1ccc(-c2cccc([N+](=O)[O-])c2)o1	-127
Cc1nc2ccc(C(=O)Nc3ccccc3Cl)cc2s1	-235.3
Cc1ccc(-c2cc(-c3ccc(C)cc3O)[nH]n2)cc1	-160
Cc1cc(C(=O)N/N=C/c2cccc3ccccc23)c(C)o1	-62
O=C(COC(=O)c1cc(=O)[nH]c2ccccc12)Nc1nc(-c2ccccc2)cs1	-73
CC(C)CNC(=O)COC(=O)c1c2c(nc3ccccc13)/C(=C/c1cccs1)CC2	-110
CCCn1nnc(NC(=O)c2cc3ccccc3o2)n1	-156.0
COc1ccc(OCCSc2nnc3sc4ccccc4n23)cc1	-131
COc1cc(/C=N/NC(=O)CN2CCCCC2)ccc1OCc1ccccc1	-137
O=C(Nc1nccs1)c1ccc(Br)o1	-102
C/C(=N\OCc1nc2ccccc2c(=O)n1/N=C/c1cc([N+](=O)[O-])ccc1O)c1ccccc1	-62
COc1ccc(-c2cc(C(=O)N3CCCCCC3)no2)cc1	-85
Brc1ccc2oc3c(N4CCOCC4)ncnc3c2c1	-158
O=C(N/N=C/c1cc2c(cc1Br)OCO2)c1cc2ccccc2o1	-66
CCOc1cc(-c2ccccc2)nc(N)n1	-112.4
O=C(Nc1ccc(N2CCOCC2)c2nonc12)C1CCCC1	-142.0
N#Cc1cc2cc3c(cc2nc1SCC(=O)N1CCOCC1)OCCO3	n
CCOC(=O)c1c(C)[nH]c(N=Nc2cccc(OC)c2)c1C	-208
CN(C)c1ccc(/C=C/c2ccc3ccccc3n2)cc1	n
CC(C)=CC(=O)Nc1nnc(-c2cccnc2)s1	-67
O=C(Nc1ccc2oc(=O)ccc2c1)c1ccc(-c2cccc([N+](=O)[O-])c2)o1	n
CCCCNc1ncnc2c1cnn2-c1ccccc1	-260
O=C(Nc1ccccc1)Nc1cccc2cccnc12	-178
CN(C)CCN(C(=O)c1ccc2ccccc2c1)c1nc2cc3c(cc2s1)OCCO3	-74
SMILES	aSyn 5UTR act
COc1ccccc1C(=O)NNC(=S)NC(=O)c1sc2ccccc2c1Cl	-137.9
O=C(Nc1ccc(F)cc1)c1cc2cc(Cl)ccc2[nH]1	-61.9
Cc1coc(C)c1C(=O)Nc1ccc2ccccc2c1	-162
O=[N+]([O-])c1ccc(Cl)c(/C=N/n2c(-c3ccncc3)n[nH]c2=S)c1	-78
O=C(OCC(=O)N1CCOCC1)c1ccccc1Cc1ccccc1	-183
Cc1ccccc1C(=O)Nn1cnc2ccccc2c1=O	-78.9
N/C(=N\NC(=O)c1ccc(Cl)cc1)c1cnccn1	-67.1
CCOc1cc(/C=C2\CCC/C(=C\c3cc(Cl)c(O)c(OCC)c3)C2=O)cc(Cl)c1O	-329
CCN(CCn1cccn1)C(=O)CCc1nnc(CCCc2ccccc2)o1	-122
COc1ccc(-c2cc3nc4c(c(=O)n3[nH]2)CCC4)cc1	-158
COc1cc(OC)cc(C(=O)NCC(=O)Nc2ccc(-c3ccccc3)cc2)c1	-195
Cn1cc(SCC(=O)Nc2nccs2)c2ccccc21	-165.1
COc1ccc(/C=C\C(=O)Oc2cccc(/C=N/NC(=O)Cc3ccc(OC)c(OC)c3)c2)cc1	-87
Cc1cc2nc(-c3ccc(NC(=O)C(C)C)cc3)oc2cc1C	-196
COc1ccc(C(=O)Nc2nc3cc4c(cc3s2)OCCO4)c(OC)c1	-63
Cc1c(C(=O)Nc2ccccn2)oc2ccccc12	-259
Cc1c(CCOC(=O)CC23CC4CC(CC(C)(C4)C2)C3)sc[n+]1CC(=O)c1ccccc1	-65.4
CCCC(=O)N=C1SC2CS(=O)(=O)CC2N1c1ccc(-c2nc3ccc(C)cc3s2)cc1 (stereo not given)	-132.2
CN=C1S/C(=C\c2ccc(SC)cc2)C(=O)N1C	-98
O=C(Nc1ccc2c(c1)Cc1ccccc1-2)c1ccncc1	-134
O=C1C(Cl)=C(Nc2cccc(O)c2)C(=O)N1Cc1ccccc1	-69
Cn1c(CN2CCCC2)nc2cc(NC(=O)c3ccc(Cl)cc3)ccc21	-63
O=[N+]([O-])c1nn(-c2ccc3c(c2)OCCO3)n(O)c1=NC1CCCCC1	-64
Cc1cc(/C=C2/C(=O)NN(c3ccccc3)C2=O)c(C)n1-c1cccc(O)c1	-74.4
Cc1csc(NC(=O)c2ccc(S(C)(=O)=O)cc2)n1	-90.7
SMILES	aSyn 5UTR act
CC(=O)c1cccc(NC(=O)c2cc(=O)c3ccccc3o2)c1	-62.3
Cn1cc(-c2nnc(-c3ccccc3)o2)c2ccccc21	-64
O=C(CN1CCC(NC(=O)c2cccc(F)c2)CC1)Nc1ccc(Br)cc1	n
CC(C)CC1c2[nH]c3ccccc3c2CCN1C(=O)c1cnccn1 (stereo not given)	-95
CC(C)(C)C(=O)Oc1ccc2cc(-c3ccc4ccccc4n3)c(=O)oc2c1	-157.3
COc1cc(-c2cc3nc4ccccc4n3c(N)c2C#N)cc(OC)c1OC	n
CC(=O)N1N=C(c2ccc(C)cc2)CC1c1ccc2c(c1)OCO2 (stereo not given)	-133
CC(=O)Nc1ccc(-c2csc(NC(=O)C3=COCCO3)n2)cc1	-114.7
CCCCN(CC)C(=O)c1cc2cc3ccc(Cl)cc3nc2o1	-87.4
CCCOC(=O)/C(=C\C=C\c1ccco1)NC(=O)c1ccccc1	-86
CSc1nc2ccc(NC(=O)CSc3nnc(N)s3)cc2s1	-118.8

High-throughput results: PubChem BioAssay, Broad Institute
